# Values without a mark were called inactive. Records with an inconclusive call do not appear. Calls of active or inactive are those of the source. Rule as the data show it, unless noted: active = potency below about 10 µM; inactive = the rest.
# Target: Lysosomal acid glucosylceramidase (Homo sapiens) (UniProt P04062)
# Experiment: Glucocerebrosidase-p2 (AID 348)
# Details: purified GBA, blue fluorogenic substrate, 40 min
# Method in brief: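 Compounds titrated from 0.6 nM upwards against 0.2 nM enzyme in pH 5.9 citric acid/KH2PO4, taurocholate, tween-20; blue fluorogenic substrate 80 uM, 40 min room temperature, stopped and read Ex 365/Em 440 for AC50.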
# Potency is read from the fitted curve at half-maximal effect.
# Chain of Lysosomal acid glucosylceramidase (Homo sapiens) (P04062 whole entry, looked up): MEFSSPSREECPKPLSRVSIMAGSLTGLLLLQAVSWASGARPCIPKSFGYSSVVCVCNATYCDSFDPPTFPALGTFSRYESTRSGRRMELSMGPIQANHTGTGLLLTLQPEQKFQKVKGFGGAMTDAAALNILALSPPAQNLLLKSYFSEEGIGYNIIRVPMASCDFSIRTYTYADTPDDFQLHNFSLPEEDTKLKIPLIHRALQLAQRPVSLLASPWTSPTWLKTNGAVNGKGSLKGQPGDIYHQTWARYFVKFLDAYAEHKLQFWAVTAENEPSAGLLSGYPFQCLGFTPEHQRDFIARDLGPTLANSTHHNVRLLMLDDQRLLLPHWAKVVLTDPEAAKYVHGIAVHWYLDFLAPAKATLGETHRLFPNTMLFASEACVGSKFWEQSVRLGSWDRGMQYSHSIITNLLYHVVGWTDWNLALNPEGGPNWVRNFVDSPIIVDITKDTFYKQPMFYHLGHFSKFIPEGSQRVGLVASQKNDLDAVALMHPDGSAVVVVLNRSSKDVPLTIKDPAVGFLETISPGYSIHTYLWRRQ
row,Structure (SMILES),Potency
1,FC(F)(F)c1ccccc1-c1nccc(NCc2cccs2)n1,> 11.4 µM
2,CN1CCN(c2ncc3ncc(=O)n(C[C@H]4CCCO4)c3n2)CC1,> 11.4 µM
3,COCCn1c(=O)c(-c2cccc(C#N)c2)nc2cnc(Oc3ccccc3)nc21,> 11.4 µM
4,CS(=O)(=O)Nc1cccc(-c2ccc3ncnc(Nc4ccccc4)c3c2)c1,> 11.4 µM
5,FC(F)(F)c1ccccc1-c1nc(NCc2cccs2)c2ccccc2n1,> 11.4 µM
6,c1ccc(CNc2ncnc3ccc(-c4cccnc4)cc23)cc1,> 11.4 µM
7,COc1ccc(-c2nc3cnc(N4CCN(C)CC4)nc3n(Cc3cccs3)c2=O)cc1,> 11.4 µM
8,COCCn1c(=O)cnc2cnc(Nc3cccc(OC)c3)nc21,> 11.4 µM
9,COCCn1c(=O)cnc2cnc(Nc3ccccc3)nc21,> 11.4 µM
10,CN1CCN(c2ncc3nc(-c4cc(F)cc(F)c4)c(=O)n(CCc4ccccc4)c3n2)CC1,> 11.4 µM
11,O=c1c(-c2ccc(Cl)cc2)nc2cnc(N3CCNCC3)nc2n1Cc1cccs1,> 11.4 µM
12,O=c1c(-c2ccc(F)cc2)nc2cnc(N3CCNCC3)nc2n1C1CC1,> 11.4 µM
13,COc1ccc(-n2c(=O)c(-c3ccc(Cl)cc3)nc3cnc(N4CCNCC4)nc32)cc1,> 11.4 µM
14,COCCNc1ncnc2ccc(-c3cccc(OC)c3)cc12,> 11.4 µM
15,O=c1c(-c2ccc(Cl)cc2)nc2cnc(N3CCOCC3)nc2n1-c1ccccc1,> 11.4 µM
16,CN(C)c1ncc2nc(-c3ccc(F)cc3)c(=O)n(Cc3ccc(F)cc3)c2n1,> 11.4 µM
17,COc1ccc(-c2nc3cnc(Oc4ccccc4)nc3n(CCC#N)c2=O)cc1,> 11.4 µM
18,COc1cccc(Nc2ncc3nc(CCc4ccccc4)c(=O)n(C)c3n2)c1,> 11.4 µM
19,Cc1nc2cncnc2n(C2CC2)c1=O,> 11.4 µM
20,COc1ccc2[nH]cc(CCNc3ncnc4ccc(-c5cccnc5)cc34)c2c1,> 11.4 µM

row,Structure (SMILES),Potency
1,Cn1c(=O)c(-c2ccc(Cl)cc2)nc2cnc(N3CCOCC3)nc21,> 11.4 µM
2,CN(C)c1ncc2nc(-c3ccccc3)c(=O)n(Cc3ccc(F)cc3)c2n1,> 11.4 µM
3,COc1ccc(Oc2ncc3nc(-c4ccc(Cl)cc4)c(=O)n(C[C@H]4CCCO4)c3n2)cc1,> 11.4 µM
4,COc1ncc2nc(-c3ccc(F)cc3)c(=O)n(C)c2n1,> 11.4 µM
5,CN1CCN(c2ncc3nc(-c4cc(F)cc(F)c4)c(=O)n(Cc4cccs4)c3n2)CC1,> 11.4 µM
6,CCNc1ncc2nc(-c3ccccc3)c(=O)n(Cc3cccs3)c2n1,> 11.4 µM
7,CN1CCN(c2ncc3nc(-c4ccc(Cl)cc4)c(=O)n(-c4ccccc4)c3n2)CC1,> 11.4 µM
8,CN1CCN(c2ncc3nc(-c4ccc(F)cc4)c(=O)n(Cc4cccs4)c3n2)CC1,> 11.4 µM
9,CNc1nc(-c2ccccc2CN(C)C)nc2ccccc12,> 11.4 µM
10,COCCNc1ncnc2ccc(-c3cccnc3)cc12,> 11.4 µM
11,COc1cccc(Cn2c(=O)c(-c3cccc(C#N)c3)nc3cnc(N4CCN(C)CC4)nc32)c1,> 11.4 µM
12,COc1cccc(Cn2c(=O)c(-c3cc(F)cc(F)c3)nc3cnc(N(C)C)nc32)c1,> 11.4 µM
13,COc1cccc(Cn2c(=O)c(-c3cc(F)cc(F)c3)nc3cnc(N4CCN(C)CC4)nc32)c1,> 11.4 µM
14,COc1cccc(Nc2ncc3nc(C)c(=O)n(Cc4cccs4)c3n2)c1,> 11.4 µM
15,CN1CCN(c2cc(-c3ccoc3)ncn2)CC1,> 11.4 µM
16,CN(C)c1ncnc2ccc(-c3ccoc3)cc12,> 11.4 µM
17,CCNc1ncc2nc(-c3cn(C)c4ccccc34)c(=O)n(Cc3cccc(OC)c3)c2n1,> 11.4 µM
18,COc1ccc(-c2nc3cnc(Oc4cccc(Cl)c4)nc3n(C3CC3)c2=O)cc1,> 11.4 µM
19,COc1ncc2nc(-c3cccs3)c(=O)n(CCc3ccccc3)c2n1,> 11.4 µM

# Target: Cytochrome P450 1A2 (Homo sapiens) (UniProt P05177)
# Sequence (P05177 whole entry, looked up): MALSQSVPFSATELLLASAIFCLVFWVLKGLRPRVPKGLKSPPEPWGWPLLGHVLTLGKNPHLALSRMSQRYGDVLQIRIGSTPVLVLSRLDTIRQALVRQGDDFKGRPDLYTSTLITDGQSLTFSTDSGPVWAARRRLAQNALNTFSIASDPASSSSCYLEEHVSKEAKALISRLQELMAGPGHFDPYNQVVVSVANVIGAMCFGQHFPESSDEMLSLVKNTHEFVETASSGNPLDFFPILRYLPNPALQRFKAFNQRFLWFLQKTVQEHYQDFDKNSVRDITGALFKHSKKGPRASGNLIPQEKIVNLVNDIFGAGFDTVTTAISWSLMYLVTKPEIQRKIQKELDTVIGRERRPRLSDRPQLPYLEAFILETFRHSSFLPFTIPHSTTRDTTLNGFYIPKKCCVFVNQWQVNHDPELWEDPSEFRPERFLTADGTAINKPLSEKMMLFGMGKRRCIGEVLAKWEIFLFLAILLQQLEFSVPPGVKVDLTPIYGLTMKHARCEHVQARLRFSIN
# Experiment: p450-cyp1a2 (AID 410; calls by dose curve;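 as to activity change, negative = inhibition: -100% = full effect of reference inhibitor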)
# Details: recombinant CYP1A2, luciferin-ME demethylation, luminescence; series mostly up to 57 µM; activity change, negative = inhibition: at the top concentration
# Method in brief: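 Luminescent readout of luciferin formed from Luciferin-ME by human CYP1A2; data normalized against complete inhibition by 57 uM furafylline. Enzyme 20nM, substrate 100uM at Km, 100mM KPO4 buffer, 60 min reaction at room temperature.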
Structure (SMILES),Potency,"activity change, negative = inhibition"
FC(F)(F)c1ccccc1-c1nccc(NCc2cccs2)n1,1.26 µM (active),
CN1CCN(c2ncc3ncc(=O)n(C[C@H]4CCCO4)c3n2)CC1,10 µM (active),
COCCn1c(=O)c(-c2cccc(C#N)c2)nc2cnc(Oc3ccccc3)nc21,15.8 µM (active),
CS(=O)(=O)Nc1cccc(-c2ccc3ncnc(Nc4ccccc4)c3c2)c1,1 µM (active),
c1ccc(CNc2ncnc3ccc(-c4cccnc4)cc23)cc1,0.126 µM (active),
COCCn1c(=O)cnc2cnc(Nc3cccc(OC)c3)nc21,0.794 µM (active),
COCCn1c(=O)cnc2cnc(Nc3ccccc3)nc21,1 µM (active),
CN1CCN(c2ncc3nc(-c4cc(F)cc(F)c4)c(=O)n(CCc4ccccc4)c3n2)CC1,,-16.9%
O=c1c(-c2ccc(Cl)cc2)nc2cnc(N3CCNCC3)nc2n1Cc1cccs1,12.6 µM (active),
O=c1c(-c2ccc(F)cc2)nc2cnc(N3CCNCC3)nc2n1C1CC1,2.51 µM (active),
COc1ccc(-n2c(=O)c(-c3ccc(Cl)cc3)nc3cnc(N4CCNCC4)nc32)cc1,12.6 µM (active),
COCCNc1ncnc2ccc(-c3cccc(OC)c3)cc12,0.794 µM (active),
O=c1c(-c2ccc(Cl)cc2)nc2cnc(N3CCOCC3)nc2n1-c1ccccc1,2 µM (active),
CN(C)c1ncc2nc(-c3ccc(F)cc3)c(=O)n(Cc3ccc(F)cc3)c2n1,,9.9%
Cc1nc2cncnc2n(C2CC2)c1=O,15.8 µM (active),
COc1ccc2[nH]cc(CCNc3ncnc4ccc(-c5cccnc5)cc34)c2c1,0.0794 µM (active),

Structure (SMILES),Potency,"activity change, negative = inhibition"
Cn1c(=O)c(-c2ccc(Cl)cc2)nc2cnc(N3CCOCC3)nc21,2.51 µM (active),
CN(C)c1ncc2nc(-c3ccccc3)c(=O)n(Cc3ccc(F)cc3)c2n1,12.6 µM (active),
COc1ncc2nc(-c3ccc(F)cc3)c(=O)n(C)c2n1,0.501 µM (active),
CN1CCN(c2ncc3nc(-c4cc(F)cc(F)c4)c(=O)n(Cc4cccs4)c3n2)CC1,6.31 µM (active),
CCNc1ncc2nc(-c3ccccc3)c(=O)n(Cc3cccs3)c2n1,0.316 µM (active),
CN1CCN(c2ncc3nc(-c4ccc(F)cc4)c(=O)n(Cc4cccs4)c3n2)CC1,25.1 µM (active),
CNc1nc(-c2ccccc2CN(C)C)nc2ccccc12,3.16 µM (active),
COCCNc1ncnc2ccc(-c3cccnc3)cc12,0.2 µM (active),
COc1cccc(Cn2c(=O)c(-c3cccc(C#N)c3)nc3cnc(N4CCN(C)CC4)nc32)c1,,-4.7%
COc1cccc(Cn2c(=O)c(-c3cc(F)cc(F)c3)nc3cnc(N(C)C)nc32)c1,,-19.4%
COc1cccc(Cn2c(=O)c(-c3cc(F)cc(F)c3)nc3cnc(N4CCN(C)CC4)nc32)c1,,-16.9%
COc1cccc(Nc2ncc3nc(C)c(=O)n(Cc4cccs4)c3n2)c1,2.51 µM (active),
CN(C)c1ncnc2ccc(-c3ccoc3)cc12,0.794 µM (active),
CCNc1ncc2nc(-c3cn(C)c4ccccc34)c(=O)n(Cc3cccc(OC)c3)c2n1,12.6 µM (active),
COc1ncc2nc(-c3cccs3)c(=O)n(CCc3ccccc3)c2n1,1.26 µM (active),

# Source: PubChem BioAssay (NCATS)
